Data taken from PubChem BioAssay (EPA / NIEHS).
Inconclusive results are not listed. Active and inactive are the calls of the source. Rule for the calls, unless noted: active = hit-call score of the fitted dose curve at least 0.9, where 1 is the maximum; inactive = score below 0.9.

Experiments:
[1] = biological target: Paired box protein Pax-6 (Homo sapiens) (UniProt P26367); experiment: ATG_Pax6_CIS: Attagene CIS-FACTORIAL HepG2 Assay for human Paired Box 6 (PAX6) (AID 2282956); details: HepG2 CIS-FACTORIAL PAX6 reporter transcription, RNA readout; actives raise or lower the signal
Procedure, shortened: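 Multiplexed cis-reporter HepG2 system; 24 h treatment; reporter mRNA read by RT-PCR/CE fluorescence; bidirectional fit vs DMSO.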

[2] = ATG_PPRE_CIS: Attagene CIS-FACTORIAL HepG2 Assay for human Peroxisome Proliferator-activated Response Element (PPRE) (AID 2282958); details: HepG2 PPRE cis-element reporter, Attagene transcription factor profiling; actives raise or lower the signal
Procedure, shortened: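 HepG2 cells transiently transfected with multiplexed cis-element reporter units measure endogenous transcription factor activity. After 24 h compound exposure, reporter mRNA is quantified by RT-PCR, 6-FAM labeling, HpaI digestion and capillary electrophoresis; bidirectional fits are made against DMSO baseline.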

[3] = ATG_Sox_CIS: Attagene CIS-FACTORIAL HepG2 Assay for human SRY-box transcription factor (SOX) (AID 2282960); details: HepG2 Attagene cis-factorial SOX reporter, mRNA; actives raise or lower the signal
Procedure, shortened: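 HepG2 cells transiently transfected with cis-element-driven multiple reporter transcription units, dosed 24 h; reporter mRNA measured by RT-PCR, FAM labelling, HpaI digestion and capillary electrophoresis. Bidirectional fit versus DMSO baseline.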

[4] = ATG_SREBP_CIS: Attagene CIS-FACTORIAL HepG2 Assay for human Sterol Regulatory Element Binding (SREBP) (AID 2282962); details: HepG2 Attagene cis-factorial SREBP reporter, mRNA; actives raise or lower the signal
Procedure, shortened: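 mRNA induction of transfected cis-promoter reporters in HepG2 cells, 24 h post-dose. Detection: RT-PCR with 6-FAM-labelled products, HpaI digest, capillary electrophoresis. DMSO served as negative control and baseline.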

[5] = biological target: Signal transducer and activator of transcription 3 (Homo sapiens) (UniProt P40763); experiment: ATG_STAT3_CIS: Attagene CIS-FACTORIAL HepG2 Assay for human Signal Transducer and Activator of Transcription 3 (STAT3) (AID 2282963); details: HepG2, Attagene cis-factorial STAT3 reporter transcription; actives raise or lower the signal
Procedure, shortened: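 Values derive from bidirectional fits relative to DMSO of reporter mRNA levels, measured by RT-PCR with capillary electrophoresis, in HepG2 cells carrying transiently transfected cis-regulated reporter units and exposed 24 h.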

[6] = ATG_TA_CIS: Attagene CIS-FACTORIAL HepG2 Assay for human TA Basal Promoter (AID 2282964); details: HepG2 Attagene CIS-factorial TA basal promoter reporter; actives raise or lower the signal
Procedure, shortened: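 Background-control readout: TA basal promoter reporter mRNA, fitted in both directions relative to DMSO. Measured by RT-PCR and capillary electrophoresis 24 hours after treating HepG2 human liver cells transiently carrying multiplexed cis-regulated reporter constructs.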

[7] = ATG_TCF_b_cat_CIS: Attagene CIS-FACTORIAL HepG2 Assay for human T-Cell-Factor with beta-catenin (TCF/b-cat) (AID 2282965); details: HepG2 TCF/beta-catenin cis-reporter transcription, actives raise or lower the signal
Procedure, shortened: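 HepG2, transient MRTU transfection, cis-element-driven reporters (endogenous TFs). 24 h compound exposure. Readout: reporter mRNA by RT-PCR + 6-FAM primer extension, HpaI digest, capillary electrophoresis. Gain/loss fit vs DMSO baseline.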

[8] = ATG_TAL_CIS: Attagene CIS-FACTORIAL HepG2 Assay for human TAL Basal Promoter (AID 2282966); details: HepG2 Attagene cis-factorial TAL promoter reporter; actives raise or lower the signal;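 note: background control endpoint measuring basal TAL promoter reporter mRNA not a specific factor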
Procedure, shortened: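 Fluorescence of labelled reporter cDNA fragments, resolved by capillary electrophoresis, gave the readout. Human HepG2 liver cells carried transiently transfected cis-element reporter units and were treated for 24 hours; activity was fitted bidirectionally against DMSO.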

[9] = ATG_TGFb_CIS: Attagene CIS-FACTORIAL HepG2 Assay for human Transforming Growth Factor (TGF) (AID 2282967); details: HepG2 Attagene CIS TGFb reporter, mRNA transcription; actives raise or lower the signal
Procedure, shortened: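 Endogenous TGFB1-linked transcription factor activity read as reporter mRNA via RT-PCR and capillary electrophoresis, 24 h after dosing transiently transfected HepG2 cells. Gain or loss of signal fitted relative to DMSO.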

[10] = ATG_VDRE_CIS: Attagene CIS-FACTORIAL HepG2 Assay for human Vitamin D Receptor Element (VDRE) (AID 2282968); details: HepG2 VDRE cis-reporter transcription, actives raise or lower the signal
Procedure, shortened: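 Cell-based multiplexed reporter format in human liver HepG2 cells, 24 h post-dose. Fluorescence from capillary electrophoresis of reporter cDNA gives the signal, with DMSO as negative control and baseline.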

[11] = biological target: Androgen receptor (Homo sapiens) (UniProt P10275); experiment: ATG_AR_TRANS: Attagene TRANS-FACTORIAL HepG2 Assay for human Androgen Receptor (AR) (AID 2282973; active = hit-call score of the fitted dose curve at least 0.9, where 1 is the maximum); details: HepG2 Attagene TRANS-FACTORIAL AR reporter transcription
Procedure, shortened: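 Steps: transfect HepG2 with multiple GAL4-UAS reporter transcription units (TRANS format, exogenous NR-Gal4 protein); dose 24 h; isolate RNA, reverse-transcribe, PCR-amplify, FAM-label, HpaI-digest; resolve by capillary electrophoresis. Positive direction vs DMSO.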

[12] = biological target: Transcription factor Sp1 (Homo sapiens) (UniProt P08047); experiment: ATG_Sp1_CIS: Attagene CIS-FACTORIAL HepG2 Assay for human Specificity Protein 1 (Sp1) (AID 2282961); details: HepG2 Sp1 cis-reporter transcription, actives raise or lower the signal
Procedure, shortened: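 HepG2 cells transiently transfected with multiple reporter transcription units driven by cis-regulatory elements; Sp1-responsive reporter mRNA measured 24 h after dosing by RT-PCR and capillary electrophoresis fluorescence, fitted bidirectionally against DMSO baseline.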

[13] = biological target: X-box-binding protein 1 (Homo sapiens) (UniProt P17861); experiment: ATG_Xbp1_CIS: Attagene CIS-FACTORIAL HepG2 Assay for human X-box Binding Protein 1 (XBP1) (AID 2282972); details: HepG2 XBP1 cis-element reporter, Attagene multiplex; actives raise or lower the signal
Procedure, shortened: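 Fluorescence-labelled cDNA fragments from reporter transcripts, separated by capillary electrophoresis, give the signal. Source: HepG2 cells transfected with promoter-driven reporter units, harvested 24 h post-dose. DMSO served as reference for bidirectional curve fitting.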

[14] = ATG_M_19_TRANS: Attagene TRANS-FACTORIAL HepG2 Assay for M19 Transcription Factor (Internal Marker) (AID 2282974; active = hit-call score of the fitted dose curve at least 0.9, where 1 is the maximum); details: HepG2 Attagene TRANS-FACTORIAL M19 internal marker reporter
Procedure, shortened: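 HepG2 cells transiently transfected with multiple GAL4-UAS reporter transcription units were exposed to chemicals for 24 h. Reporter mRNA was read by RT-PCR, 6-FAM primer extension, HpaI digestion and capillary electrophoresis; gain of signal fitted relative to DMSO.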

[15] = ATG_RORE_CIS: Attagene CIS-FACTORIAL HepG2 Assay for human RAR-related Orphan Receptor Element (RORE) (AID 2282959); details: HepG2 Attagene cis-factorial RORE reporter, mRNA; actives raise or lower the signal
Procedure, shortened: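 HepG2 cells transiently transfected with multiple cis-element reporter transcription units, exposed to chemical for 24 h. Reporter mRNA quantified by RT-PCR, 6-FAM primer-extension labeling, HpaI digestion and capillary electrophoresis; bidirectional fit versus DMSO baseline.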

[16] = biological target: Estrogen receptor (Homo sapiens) (UniProt P03372); experiment: ATG_ERa_TRANS: Attagene TRANS-FACTORIAL HepG2 Assay for human Estrogen Receptor alpha (ERa) (AID 2282970; active = hit-call score of the fitted dose curve at least 0.9, where 1 is the maximum); details: HepG2 Attagene TRANS ERa GAL4 reporter, mRNA
Procedure, shortened: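 Human liver HepG2, transient transfection of multiple GAL4-UAS reporter units; TRANS format (exogenous NR-Gal4 chimera). 24 h dosing. Readout: reporter mRNA, RT-PCR, 6-FAM primer extension, HpaI digest, capillary electrophoresis. Positive direction vs DMSO.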

[17] = biological target: Steroid hormone receptor ERR1 (Homo sapiens) (UniProt P11474); experiment: ATG_ERRa_TRANS: Attagene TRANS-FACTORIAL HepG2 Assay for human Estrogen-Related Receptor alpha (ERRa) (AID 2282971; active = hit-call score of the fitted dose curve at least 0.9, where 1 is the maximum); details: HepG2 Attagene TRANS reporter, ERRa transactivation
Procedure, shortened: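 Reporter transcript induction was quantified by RT-PCR and capillary electrophoresis of FAM-labelled, HpaI-cut products after 24 h treatment of HepG2 cells carrying transiently transfected GAL4-UAS reporter units and an exogenous ERRa-Gal4 fusion; activity scored as increase over DMSO.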

[18] = ATG_GAL4_TRANS: Attagene TRANS-FACTORIAL HepG2 Assay for GAL4 (Internal Marker) (AID 2282976; active = hit-call score of the fitted dose curve at least 0.9, where 1 is the maximum); details: HepG2 Attagene TRANS GAL4 internal marker reporter
Procedure, shortened: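 First, HepG2 cells were transfected with reporter units under GAL4-UAS control. Next, they were treated with chemical for 24 h. Finally, RNA was reverse-transcribed, PCR-amplified, FAM-labelled and resolved by capillary electrophoresis, with induction scored against DMSO.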

Measured: AC50

Estrogen receptor (Homo sapiens), sequence (P03372 whole entry, looked up, the tested form may be a part): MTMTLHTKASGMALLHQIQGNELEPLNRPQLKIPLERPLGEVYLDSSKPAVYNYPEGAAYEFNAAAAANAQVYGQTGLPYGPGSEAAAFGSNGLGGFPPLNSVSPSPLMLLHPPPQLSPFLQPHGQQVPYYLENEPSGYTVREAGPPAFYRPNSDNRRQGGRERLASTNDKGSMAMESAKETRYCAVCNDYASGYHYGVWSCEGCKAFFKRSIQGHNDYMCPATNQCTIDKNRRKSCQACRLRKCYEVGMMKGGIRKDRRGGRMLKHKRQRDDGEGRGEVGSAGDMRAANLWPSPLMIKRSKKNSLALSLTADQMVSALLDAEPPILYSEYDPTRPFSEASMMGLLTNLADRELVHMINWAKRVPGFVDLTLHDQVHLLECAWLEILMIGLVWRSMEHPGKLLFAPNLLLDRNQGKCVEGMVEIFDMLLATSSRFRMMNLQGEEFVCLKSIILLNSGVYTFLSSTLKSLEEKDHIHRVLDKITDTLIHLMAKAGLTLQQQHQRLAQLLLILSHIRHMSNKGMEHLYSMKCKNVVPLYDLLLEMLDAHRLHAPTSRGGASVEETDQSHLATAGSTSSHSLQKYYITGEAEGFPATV
Signal transducer and activator of transcription 3 (Homo sapiens), sequence (P40763 whole entry, looked up): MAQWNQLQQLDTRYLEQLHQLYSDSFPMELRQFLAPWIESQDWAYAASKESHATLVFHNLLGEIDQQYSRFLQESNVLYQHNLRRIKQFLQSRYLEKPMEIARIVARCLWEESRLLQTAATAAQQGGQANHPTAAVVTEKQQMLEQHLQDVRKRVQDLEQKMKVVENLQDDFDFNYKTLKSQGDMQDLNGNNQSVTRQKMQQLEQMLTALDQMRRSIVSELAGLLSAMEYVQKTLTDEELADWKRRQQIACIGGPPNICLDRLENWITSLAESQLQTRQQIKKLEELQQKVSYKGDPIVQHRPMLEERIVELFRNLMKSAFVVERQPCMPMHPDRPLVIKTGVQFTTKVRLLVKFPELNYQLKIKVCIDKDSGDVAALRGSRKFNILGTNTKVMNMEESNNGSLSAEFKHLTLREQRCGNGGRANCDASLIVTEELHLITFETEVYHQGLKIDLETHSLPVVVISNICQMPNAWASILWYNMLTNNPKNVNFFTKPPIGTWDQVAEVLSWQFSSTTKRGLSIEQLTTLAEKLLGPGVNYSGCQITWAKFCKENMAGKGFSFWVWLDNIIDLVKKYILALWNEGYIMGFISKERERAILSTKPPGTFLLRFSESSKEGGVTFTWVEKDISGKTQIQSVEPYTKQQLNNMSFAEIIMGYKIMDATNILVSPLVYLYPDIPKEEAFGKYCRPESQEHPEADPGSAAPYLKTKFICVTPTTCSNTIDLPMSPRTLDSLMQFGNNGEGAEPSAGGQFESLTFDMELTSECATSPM
Transcription factor Sp1 (Homo sapiens), sequence (P08047 whole entry, looked up): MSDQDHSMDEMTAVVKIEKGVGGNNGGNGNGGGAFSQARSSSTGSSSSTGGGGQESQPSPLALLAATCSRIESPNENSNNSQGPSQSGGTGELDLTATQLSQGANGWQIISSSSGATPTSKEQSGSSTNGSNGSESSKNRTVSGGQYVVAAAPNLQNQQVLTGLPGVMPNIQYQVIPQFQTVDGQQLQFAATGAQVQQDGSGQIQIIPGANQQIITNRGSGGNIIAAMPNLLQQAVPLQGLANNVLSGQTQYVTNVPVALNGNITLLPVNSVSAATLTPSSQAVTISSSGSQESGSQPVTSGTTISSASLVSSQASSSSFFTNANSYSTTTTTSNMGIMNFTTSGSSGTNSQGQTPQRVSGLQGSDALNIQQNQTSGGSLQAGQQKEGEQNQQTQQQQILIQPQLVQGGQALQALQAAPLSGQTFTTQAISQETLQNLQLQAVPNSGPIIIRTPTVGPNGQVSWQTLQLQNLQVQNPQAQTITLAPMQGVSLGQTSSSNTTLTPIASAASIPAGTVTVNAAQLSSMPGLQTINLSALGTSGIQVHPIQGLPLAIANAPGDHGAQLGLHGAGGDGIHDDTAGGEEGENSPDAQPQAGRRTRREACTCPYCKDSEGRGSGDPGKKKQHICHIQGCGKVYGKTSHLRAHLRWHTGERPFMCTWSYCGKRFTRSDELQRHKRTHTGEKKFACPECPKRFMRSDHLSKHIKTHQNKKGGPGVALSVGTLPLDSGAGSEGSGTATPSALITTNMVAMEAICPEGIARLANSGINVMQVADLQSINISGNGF
Paired box protein Pax-6 (Homo sapiens), sequence (P26367 whole entry, looked up): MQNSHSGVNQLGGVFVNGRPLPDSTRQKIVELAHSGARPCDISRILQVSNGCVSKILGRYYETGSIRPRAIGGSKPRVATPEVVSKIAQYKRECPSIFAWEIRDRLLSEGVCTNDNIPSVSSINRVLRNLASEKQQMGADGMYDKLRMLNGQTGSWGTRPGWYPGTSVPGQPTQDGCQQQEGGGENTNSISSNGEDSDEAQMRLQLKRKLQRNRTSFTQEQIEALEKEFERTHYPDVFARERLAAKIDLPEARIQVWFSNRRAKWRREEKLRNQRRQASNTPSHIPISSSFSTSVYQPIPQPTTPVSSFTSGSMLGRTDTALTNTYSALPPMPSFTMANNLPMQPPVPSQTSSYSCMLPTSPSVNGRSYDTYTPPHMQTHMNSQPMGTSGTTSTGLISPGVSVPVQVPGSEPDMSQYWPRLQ
X-box-binding protein 1 (Homo sapiens), sequence (P17861 whole entry, looked up, the tested form may be a part): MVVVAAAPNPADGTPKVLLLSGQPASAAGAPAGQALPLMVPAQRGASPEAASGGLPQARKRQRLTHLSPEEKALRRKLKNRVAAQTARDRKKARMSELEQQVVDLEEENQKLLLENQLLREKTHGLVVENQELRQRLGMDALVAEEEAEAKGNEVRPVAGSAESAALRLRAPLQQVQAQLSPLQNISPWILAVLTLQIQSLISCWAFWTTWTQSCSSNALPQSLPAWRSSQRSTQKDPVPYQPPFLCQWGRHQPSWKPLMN
Androgen receptor (Homo sapiens), sequence (P10275 whole entry, looked up, the tested form may be a part): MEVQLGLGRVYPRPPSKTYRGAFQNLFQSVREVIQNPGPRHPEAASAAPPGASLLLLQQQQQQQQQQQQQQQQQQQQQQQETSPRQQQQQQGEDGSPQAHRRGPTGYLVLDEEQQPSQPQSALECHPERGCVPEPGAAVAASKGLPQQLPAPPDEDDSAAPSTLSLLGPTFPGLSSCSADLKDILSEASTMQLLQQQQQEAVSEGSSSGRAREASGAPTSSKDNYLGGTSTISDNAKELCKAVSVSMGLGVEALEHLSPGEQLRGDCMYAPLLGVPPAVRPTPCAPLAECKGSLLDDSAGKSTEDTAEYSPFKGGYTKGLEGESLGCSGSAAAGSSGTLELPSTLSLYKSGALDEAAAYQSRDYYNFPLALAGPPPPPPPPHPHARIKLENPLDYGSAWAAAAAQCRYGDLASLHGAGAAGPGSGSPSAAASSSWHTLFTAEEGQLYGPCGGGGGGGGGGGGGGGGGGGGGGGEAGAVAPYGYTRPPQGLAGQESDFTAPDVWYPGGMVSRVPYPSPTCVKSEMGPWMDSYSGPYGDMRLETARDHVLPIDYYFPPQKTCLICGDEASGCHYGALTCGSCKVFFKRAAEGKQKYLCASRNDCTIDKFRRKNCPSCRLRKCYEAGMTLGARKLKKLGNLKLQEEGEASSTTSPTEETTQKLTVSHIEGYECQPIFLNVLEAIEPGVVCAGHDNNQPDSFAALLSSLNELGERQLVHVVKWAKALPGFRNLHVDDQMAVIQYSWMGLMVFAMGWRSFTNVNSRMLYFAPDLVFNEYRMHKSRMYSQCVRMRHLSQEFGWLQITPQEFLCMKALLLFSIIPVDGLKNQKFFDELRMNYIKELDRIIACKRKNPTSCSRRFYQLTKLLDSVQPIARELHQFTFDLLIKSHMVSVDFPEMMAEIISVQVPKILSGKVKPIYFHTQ
Steroid hormone receptor ERR1 (Homo sapiens), sequence (P11474 whole entry, looked up, the tested form may be a part): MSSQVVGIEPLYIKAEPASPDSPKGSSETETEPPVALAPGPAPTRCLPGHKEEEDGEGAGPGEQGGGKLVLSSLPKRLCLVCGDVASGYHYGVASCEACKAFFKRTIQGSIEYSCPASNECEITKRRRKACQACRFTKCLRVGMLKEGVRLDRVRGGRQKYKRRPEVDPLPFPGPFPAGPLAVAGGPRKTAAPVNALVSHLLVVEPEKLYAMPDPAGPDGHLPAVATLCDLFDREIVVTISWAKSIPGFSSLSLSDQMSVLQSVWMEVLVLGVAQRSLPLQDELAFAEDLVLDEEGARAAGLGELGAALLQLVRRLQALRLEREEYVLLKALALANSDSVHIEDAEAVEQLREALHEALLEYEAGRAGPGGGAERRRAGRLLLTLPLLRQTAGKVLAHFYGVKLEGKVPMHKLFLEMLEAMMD

CO[C@@H]1[C@H](OC(=O)NC(=O)CCl)CC[C@]2(CO2)[C@H]1[C@@]1(C)O[C@@H]1CC=C(C)C
inactive: [1] | [2] | [3] | [4] | [5] | [6] | [8] | [9] | [10] | [11]
active: [7] 39.5 µM

CC(C)(O)c1cnn2c(-c3ccc(F)c(-c4c(F)cccc4C#N)c3)cnc2n1
active: [6] 13.1 µM | [7] 8.97 µM | [10] 0.538 µM
inactive: [1] | [2] | [3] | [12] | [4] | [5] | [8] | [9] | [13] | [11] | [14]

[O-][Cl+]O
inactive: [1] | [2] | [15] | [3] | [4] | [5] | [6] | [7] | [8] | [9] | [10] | [16] | [17] | [14] | [18]

Clc1ccccc1Cl
inactive: [1] | [2] | [3] | [12] | [4] | [5] | [6] | [7] | [8] | [9] | [10]

[Cl-].[Cl-].[Hg+2]
active: [4] 51 µM
inactive: [1] | [3] | [12] | [5] | [6] | [7] | [8] | [9] | [10] | [13] | [14]

ClCCOCCCl
inactive: [1] | [2] | [3] | [4] | [5] | [6] | [7] | [8] | [9] | [13] | [14]

CCCCCCCCn1sccc1=O
inactive: [2] | [15] | [5] | [6] | [8] | [9] | [14] | [18]
active: [1] 19.1 µM | [3] 18.4 µM | [4] 14.8 µM | [7] 15.6 µM | [10] 16.7 µM | [16] 16.9 µM

Nc1cc(Cl)cc(C(=O)O)c1Cl
inactive: [1] | [2] | [3] | [12] | [4] | [5] | [6] | [7] | [8] | [9] | [10] | [17] | [13]

c1ccc(C2CO2)cc1 (configuration not stated)
inactive: [1] | [2] | [3] | [12] | [4] | [5] | [6] | [7] | [8] | [9] | [10] | [13] | [14]

CCOc1cccc(C2(N3CCN(c4ccccc4)CC3)CCC(C)CC2)c1 (configuration not stated)
inactive: [1] | [15] | [3] | [12] | [4] | [5] | [6] | [7] | [8] | [9] | [10] | [16] | [18]
